Vif-APOBEC3F blk = blocks the Vif interaction with APOBEC3F; 390,000 tested, 0.2% active; Potency, µM (titrated, usually from 46.1 µM), without a hit: at the highest dose activity, negative = active; HeLa A3F-eYFP + Vif (tagged APOBEC3F with the HIV-1 protein that degrades it), YFP fluorescence increase; further: potency means the concentration at half of the fitted maximal effect; % of control where 0% means no effect; nearly all actives have a fitted effect of over 65% in size
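HeLa cells stably expressing A3F-eYFP plus Vif, plated and incubated overnight at 37 deg C, then exposed to compounds overnight at 37 deg C. Blocked degradation read as raised yellow fluorescence (Ex 488/Em 500-530).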
Vif-A3G inh = blocks the Vif interaction with human APOBEC3G. HeLa A3G-eYFP + Vif (tagged APOBEC3G with the HIV-1 protein that degrades it), YFP fluorescence, overnight. 410,000 tested, 0.076% active. Potency, µM (highest dose often 46.1 µM), inactives show at the highest dose activity, negative = active, hits mostly inhibitors; further: potency means the concentration at half of the fitted maximal effect; on the % scale 0 is the no-effect control and ±100 the full control effect; nearly all actives have a fitted effect of over 60% in size
Target sequence (Q9HC16 whole entry, looked up): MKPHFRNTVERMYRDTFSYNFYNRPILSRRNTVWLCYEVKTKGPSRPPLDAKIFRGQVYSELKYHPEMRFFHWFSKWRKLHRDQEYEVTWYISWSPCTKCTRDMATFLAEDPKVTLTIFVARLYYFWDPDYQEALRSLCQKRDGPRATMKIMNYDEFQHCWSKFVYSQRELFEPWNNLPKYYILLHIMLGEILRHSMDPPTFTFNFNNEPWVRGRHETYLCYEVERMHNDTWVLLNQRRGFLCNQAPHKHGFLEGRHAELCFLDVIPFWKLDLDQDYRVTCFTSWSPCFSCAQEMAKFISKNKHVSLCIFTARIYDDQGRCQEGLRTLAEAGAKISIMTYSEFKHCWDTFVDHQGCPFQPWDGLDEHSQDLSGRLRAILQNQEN
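HeLa cells stably expressing Vif and C-terminally eYFP-tagged A3G, seeded overnight at 37 deg C, then exposed to compound by pintool overnight at 37 deg C. Rise in yellow fluorescence (Ex 488/Em 500-530, Acumen) marks blocked Vif-driven A3G degradation.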
IL-1B inflam inh = inhibitors of inflammasome signaling (IL-1 beta secretion). AID 743279. activity change, % at 57.5 µM. 360,000 tested, 4.7% active. THP-1 LPS/ATP IL-1B secretion, AlphaLISA, 16 h; active compounds read low; in the data active means activity change below about -50%; inconclusive means mostly about -30% to -49%; further: on the % scale 0 is the no-effect control and ±100 the full control effect
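Secreted IL-1B measured by AlphaLISA bead assay after 16 h compound exposure of THP-1 cells; compounds (final up to 57.5 uM) added 1 h before LPS (250 ng/mL) and ATP (1.25 mM) stimulation; lower signal means less secretion.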
SW480 rereplic = induces DNA re-replication in SW480 colon adenocarcinoma cells. 340,000 tested, 1.8% active. SW480 DNA re-replication, Hoechst DNA content imaging, 48 h. Potency, µM (highest dose often 46.1 µM), inactives show at the highest dose re-replication activation, most hits filed as activators; further: potency means the concentration at half of the fitted maximal effect; % of control where 0% means no effect; nearly all actives have a fitted effect of over 55% in size
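Hoechst fluorescence of nuclei (405 nm excitation, 500-530 nm emission) measured by plate-scanning imager after 48 hr compound exposure at 37 C; re-replication scored as increased number of nuclei with elevated intensity.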
MCF10A rereplic = DNA re-replication induction in MCF 10a cells; MCF 10A DNA re-replication, Hoechst nuclear intensity, 48 h; Potency, µM (series often up to 46.1 µM), for inactives: at the highest dose activity, positive = re-replication, most hits filed as activators; 350,000 tested, 2.9% active; further: potency means the concentration at half of the fitted maximal effect; % of control where 0% means no effect; nearly all actives have a fitted effect of over 50% in size
Giardia killer = Giardia lamblia killing; activity change, % at 7.66 µM, hits read low; AID 540267; 340,000 tested, 0.15% active; Giardia lamblia trophozoite viability; in the data active means activity change below about -80%; inconclusive means between about -30% and that limit;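 further: parasites exposed to compound for two days anaerobically before the ATP read; on the % scale 0 is the no-effect control and ±100 the full control effect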
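Luminescent ATP signal served as the viability read-out, measured 15-30 min after adding ATP detection reagent to trophozoites that had been incubated with compounds for 48 hrs at 37 deg C anaerobically at 100 cells/well.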
* marks the source's active call; other numbers are inactive results; ? = inconclusive; · = not tested or not shown; [ ] = another dose, or the depositor's remark. This is a sample that favours compounds with a hit; in the whole collection about 6.9% have one here. Unless noted, the call rests on the fitted dose curve; in most records, active means well fitted curve in the direction sought with a large enough effect; inconclusive means small, poorly fitted or top-dose-only effect, or another doubt; inactive means no such curve, though single readings can be large; an effect the other way counts as inactive or inconclusive.

SMILES	Vif-APOBEC3F blk	Vif-A3G inh	IL-1B inflam inh	SW480 rereplic	MCF10A rereplic	Giardia killer
Cc1ccc(S(=O)(=O)NCCc2sc3nc(-c4ccccc4)nn3c2C)cc1C	-11%	-1%	·	·	·	·
COc1ccc(OC)c(NC(=O)C2=C(C)C(=O)OC23CCCCCC3)c1	-16%	3%	·	·	·	·
Cc1ccc(C(C(=O)Nc2ccc3c(c2)OCO3)N(C)C(=O)Cc2c[nH]c3ccccc23)cc1 (centres undefined)	13%	-4%	-52*	-6%	?	-11
Cc1ccccc1Nc1nc(N)c2ccccc2n1	1%	-2%	-96*	1%	0%	?
Cc1cc(C)cc(N=Cc2ccc([N+](=O)[O-])s2)c1	4%	?	-104*	3.7µM*	21µM*	-14
[O-][N+]12CCCc3cccc(c31)CCC2	·	-4%	·	·	·	·
CCOC(=O)C1(CCc2ccccc2)CCN(Cc2cc(OC)c(OC)cc2OC)CC1	-16%	2%	-54*	-8%	?	-5
CC(C)n1cnc2c(NCc3ccccc3)cc(N[C@H](C)CO)cc21	?	?	110	0.65µM*	?	29
CCn1c(=O)n(-c2ccc(F)cc2)c(=O)c2sc3ccccc3c21	-7%	3%	·	·	·	·
COC(=O)c1cccnc1-n1c(=O)c2cccnc2n(CC(=O)Nc2ccccc2F)c1=O	1%	6%	·	·	·	·
CCOC(=O)C1(Cc2ccc(OC)cc2)CCN(C(=O)c2cccc3nccnc23)CC1	-1%	0%	26	-3%	-3%	23
COc1cc(C=C(C#N)C(=O)c2ccccc2)cc(OC)c1OC	·	0%	0	·	·	·
Cc1[nH]c2ccc(Br)cc2c1CCNC(=O)c1cc2ccccc2oc1=O	-3%	-2%	·	·	·	·
COC(=O)Cc1cc(=O)oc2cc(O)ccc12	3%	-5%	-70*	18µM*	16µM*	18
CCCCn1c(=O)[nH]c(=O)c2c1nc(-c1ccc(-c3ccccc3Br)o1)n2CCOC	-8%	-6%	12	5%	?	-4
COC(=O)c1ccccc1NC(=O)CSc1cc(-c2ccccc2)nc(C)n1	-4%	-4%	·	·	·	·
CC(C)NC(=O)c1ccc(CN2CCC(Cc3ccccc3)CC2)cc1	0%	-4%	-16	-3%	-1%	10
O=S(=O)(Nc1nc2ccccc2nc1Cl)c1cccc(C(F)(F)F)c1	4%	-16%	51	-3%	16µM*	-1
O=C(NCCc1ccc(Cl)cc1)C1CCC(CNc2nc(=S)[nH]c3ccccc23)CC1 (centres undefined)	?	-22%	-3	12%	3%	-25
Cc1cc(C)cc(N2C(=O)CC(N3CCOCC3)C2=O)c1 (centres undefined)	-1%	0%	-4	22%	18µM*	-6
Cc1cc(O)c(C(C)C)cc1N=Nc1ccccc1C(=O)O	1%	-6%	19	-2%	-8%	-2
O=C(c1c[nH]c(C(=O)C(Cl)(Cl)Cl)c1)c1ccc(F)cc1F	-9%	-9%	0	?	3%	-3
CN(C)CCCN(C(=O)c1ccc(S(=O)(=O)N(C)C2CCCCC2)cc1)c1nc2ccc(F)cc2s1	-9%	-1%	-98*	7%	-1%	-4
N#CCC(=O)NN	·	·	·	-1%	-1%	·
CCn1nc(C)cc1C(=O)Sc1cccc(Br)c1	5%	-13%	-102*	-14%	?	-2
SMILES	Vif-APOBEC3F blk	Vif-A3G inh	IL-1B inflam inh	SW480 rereplic	MCF10A rereplic	Giardia killer
CC(=O)C[C@H]1c2cc(F)cc(F)c2S(=O)(=O)N1C1CCN(Cc2ccccc2)CC1	·	-1%	·	·	·	·
Cc1ccc(CNC(=O)CSc2nnc(CNC(=O)c3ccccc3)o2)cc1	-12%	-5%	-73*	1%	2%	-4
Cc1ccc(C(CC(=O)c2ccco2)SCCO)cc1 (centres undefined)	-7%	-8%	?	?	?	-20
CCCc1nnc(NC(=O)Cc2coc3ccc(C)cc23)s1	1%	-4%	·	·	·	·
Cc1cccc(C(=O)Nc2ccc(C(=O)N/N=C/c3ccc(C)o3)cc2)c1	2%	-4%	-52*	0%	-1%	19
COc1ccccc1C1CC(c2ccc(Br)cc2)=NN1C(=O)c1cccnc1 (centres undefined)	-6%	-18%	-52*	?	?	-2
CC(C)CCN(C(=O)CCCSc1nc2ccccc2[nH]1)c1c(N)n(Cc2ccccc2)c(=O)[nH]c1=O	4%	-7%	-97*	-2%	7%	-11
CCOc1ccccc1OCCNC1CCCC1	-6%	3%	21	23µM*	?	4
Cc1ccc(Cl)c(NC(=O)COC(=O)c2ccccc2C(=O)c2ccc(Cl)c([N+](=O)[O-])c2)c1Cl	6%	?	-105*	3.7µM*	2.6µM*	-1
O=C1CN(C(=O)c2cccc(Br)c2)C(c2ccccc2)c2cc(Cl)ccc2N1 (centres undefined)	-6%	-12%	·	·	·	·
CC(C)=CCOc1ccc([C@@H]2COc3c(ccc4c3C=CC(C)(C)O4)C2)c(O)c1	-2%	-11%	-20	-11%	21µM*	-19
CCC(=O)c1cccc(-c2ccccc2)c1CC	0%	-11%	-69*	-2%	21%	-12
CC(C)C[C@H](NC(=O)c1[nH]cnc1C(=O)N[C@@H](C)C(=O)OC(C)(C)C)C(=O)OC(C)(C)C	-7%	-24%	-61*	3%	-1%	-1
Cc1cc(C(=O)NC2CCCCC2)c(C)n1-c1ccc(F)cc1	-4%	-1%	-83*	7%	?	-18
Cc1cc(OCC(=O)Nc2ccccn2)c2c(C)cc(=O)oc2c1	3%	7%	-54*	?	3%	-17
CC(=O)OC1CC(c2cc(C(C)(C)C)c(O)c(C(C)(C)C)c2)=NO1 (centres undefined)	-20%	-22%	44	15µM*	?	-8
CCN1C/C(=C/c2ccc(N3CCOCC3)cc2)C(=O)/C(=C/c2ccc(N3CCOCC3)cc2)C1	25µM*	10µM*	-103*	16µM*	23µM*	-8
O=C(Nc1ccc(N2CCOCC2)c(S(=O)(=O)Nc2ccccc2Cl)c1)c1ccc(F)cc1	-15%	-4%	-56*	17%	?	-10
CN(C)S(=O)(=O)c1ccc(C(=O)Nc2nc(-c3cc4ccccc4o3)cs2)cc1	2%	3%	-1	7%	4.6µM*	22
CCN(CC(=O)NCc1ccc(F)cc1)S(=O)(=O)c1ccc(C)cc1	6%	-3%	9	-16%	2%	5
COC(=O)C1=C(N)Oc2cc(C)n(Cc3ccncc3)c(=O)c2C1c1cccnc1 (centres undefined)	-1%	0%	17	-8%	4%	-9

Screening data from PubChem BioAssay.
